# Reference: the supplement of paper PMC4022240
# ± gives the standard deviation.
# T1: HaloTag-ATRX ADD domain (163-292)
# T1 chain: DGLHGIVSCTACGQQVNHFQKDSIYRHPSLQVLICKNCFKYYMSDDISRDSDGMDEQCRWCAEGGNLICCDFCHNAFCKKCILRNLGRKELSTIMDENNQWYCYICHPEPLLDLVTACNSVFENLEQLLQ
# How the values were obtained:
# Assay in all cases: peptide microarray binding signal (635 nm), min-max normalized on array (fraction of array maximum); higher = stronger binding
# Details in all cases: peptide region: H2B 17-29
# [1] = target: T1, HaloTag-ATRX ADD domain (163-292)
# Description: (§1)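 Histone 13-mer peptides were synthesized as cellulose conjugates with a C-terminal 20-atom PEG linker and printed in triplicate on nitrocellulose. The sequence given is the unmodified backbone; PTMs (Kme1/2/3, Kac, Sph/Tph, Rme/Rme2a/Rme2s, Rcit) are listed in the label and the 'peptide modifications' condition. Slides were probed at 4 °C for 1 h with biotin-labelled (HQ)5-HaloTag reader fusions (ATRX-ADD, ING2-PHD) then streptavidin-Alexa647, or with rabbit histone antibodies then anti-rabbit Alexa647. The mean 635 nm signal of the triplicate spots was scaled 0-1 between the lowest and highest values on each array.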
# [2] = target: HaloTag-ING2 PHD (mouse Ing2 200-280)
# Description: as §1
# [3] = target: anti-H3K4me3 antibody ab8580
# Description: as §1
# [4] = target: anti-H3K9me3 antibody ab8898
# Description: as §1
# [5] = binder concentration: 1:2,000 dilution
# [6] = binder concentration: 1:10,000 dilution
# [7] = peptide modifications: H2BK20ac H2BK24ac H2BK28ac, binder concentration: 1:2,000 dilution
# [8] = peptide modifications: H2BK20ac H2BK24ac H2BK28ac, binder concentration: 1:10,000 dilution
# [9] = peptide modifications: H2BK20ac, binder concentration: 1:2,000 dilution
# [10] = peptide modifications: H2BK20ac, binder concentration: 1:10,000 dilution
# [11] = peptide modifications: H2BK20ac H2BK23ac H2BK27ac H2BK28ac, binder concentration: 1:2,000 dilution
# [12] = peptide modifications: H2BK20ac H2BK23ac H2BK27ac H2BK28ac, binder concentration: 1:10,000 dilution
# [13] = peptide modifications: H2BK23ac H2BK24ac, binder concentration: 1:2,000 dilution
# [14] = peptide modifications: H2BK23ac H2BK24ac, binder concentration: 1:10,000 dilution
binder,measurement,setting,value
AVTKAQKKDGKKR [H2B 17-29 A V T K A Q K K D G K K R],peptide microarray binding signal,[1]; binder concentration: 50 nM,0.00972 ± 0.00026
same,peptide microarray binding signal,[1]; binder concentration: 500 nM,0.0111 ± 0.00017
same,peptide microarray binding signal,[2]; binder concentration: 10 nM,0.0152 ± 0.0002
same,peptide microarray binding signal,[2]; binder concentration: 100 nM,0.00666 ± 0.00025
same,peptide microarray binding signal,[3]; [5],0.0021 ± 7.2e-05
same,peptide microarray binding signal,[3]; [6],0.00428 ± 3.3e-05
same,peptide microarray binding signal,[4]; [5],0.00118 ± 1.6e-05
same,peptide microarray binding signal,[4]; [6],0.00421 ± 8.6e-05
AVTKAQKKDGKKR [H2B 17-29 A V T Kac A Q K Kac D G K Kac R],peptide microarray binding signal,"[1]; peptide modifications: H2BK20ac H2BK24ac H2BK28ac, binder concentration: 50 nM",0.00815 ± 0.00023
same,peptide microarray binding signal,"[1]; peptide modifications: H2BK20ac H2BK24ac H2BK28ac, binder concentration: 500 nM",0.00795 ± 0.00026
same,peptide microarray binding signal,"[2]; peptide modifications: H2BK20ac H2BK24ac H2BK28ac, binder concentration: 10 nM",0.00853 ± 0.00032
same,peptide microarray binding signal,"[2]; peptide modifications: H2BK20ac H2BK24ac H2BK28ac, binder concentration: 100 nM",0.0068 ± 0.00034
same,peptide microarray binding signal,[3]; [7],0.00196 ± 0.00041
same,peptide microarray binding signal,[3]; [8],0.002054 ± 1.9e-05
same,peptide microarray binding signal,[4]; [7],0.0013 ± 0.00012
same,peptide microarray binding signal,[4]; [8],0.001614 ± 1.6e-05
AVTKAQKKDGKKR [H2B 17-29 A V T Kac A Q K K D G K K R],peptide microarray binding signal,"[1]; peptide modifications: H2BK20ac, binder concentration: 50 nM",0.00492 ± 0.0007
same,peptide microarray binding signal,"[1]; peptide modifications: H2BK20ac, binder concentration: 500 nM",0.00962 ± 0.0042
same,peptide microarray binding signal,"[2]; peptide modifications: H2BK20ac, binder concentration: 10 nM",0.00448 ± 0.00039
same,peptide microarray binding signal,"[2]; peptide modifications: H2BK20ac, binder concentration: 100 nM",0.00829 ± 0.0016
same,peptide microarray binding signal,[3]; [9],0.000378 ± 2.7e-05
same,peptide microarray binding signal,[3]; [10],0.0012 ± 4.3e-05
same,peptide microarray binding signal,[4]; [9],0.000483 ± 1.2e-05
same,peptide microarray binding signal,[4]; [10],0.000807 ± 2.5e-05
AVTKAQKKDGKKR [H2B 17-29 A V T Kac A Q Kac K D G Kac Kac R],peptide microarray binding signal,"[1]; peptide modifications: H2BK20ac H2BK23ac H2BK27ac H2BK28ac, binder concentration: 50 nM",0.00414 ± 0.00019
same,peptide microarray binding signal,"[1]; peptide modifications: H2BK20ac H2BK23ac H2BK27ac H2BK28ac, binder concentration: 500 nM",0.00762 ± 0.00011
same,peptide microarray binding signal,"[2]; peptide modifications: H2BK20ac H2BK23ac H2BK27ac H2BK28ac, binder concentration: 10 nM",0.00913 ± 0.00015
same,peptide microarray binding signal,"[2]; peptide modifications: H2BK20ac H2BK23ac H2BK27ac H2BK28ac, binder concentration: 100 nM",0.0159 ± 0.00082
same,peptide microarray binding signal,[3]; [11],0.00168 ± 6.8e-05
same,peptide microarray binding signal,[3]; [12],0.0024 ± 4.3e-05
same,peptide microarray binding signal,[4]; [11],0.000861 ± 5.4e-05
same,peptide microarray binding signal,[4]; [12],0.000923 ± 9.6e-06
AVTKAQKKDGKKR [H2B 17-29 A V T K A Q Kac Kac D G K K R],peptide microarray binding signal,"[1]; peptide modifications: H2BK23ac H2BK24ac, binder concentration: 50 nM",0.00605 ± 0.00096
same,peptide microarray binding signal,"[1]; peptide modifications: H2BK23ac H2BK24ac, binder concentration: 500 nM",0.00486 ± 0.0017
same,peptide microarray binding signal,"[2]; peptide modifications: H2BK23ac H2BK24ac, binder concentration: 10 nM",0.00543 ± 0.00017
same,peptide microarray binding signal,"[2]; peptide modifications: H2BK23ac H2BK24ac, binder concentration: 100 nM",0.00347 ± 0.00023
same,peptide microarray binding signal,[3]; [13],0.000566 ± 8.2e-05
same,peptide microarray binding signal,[3]; [14],0.00257 ± 0.00026
same,peptide microarray binding signal,[4]; [13],0.000951 ± 7.5e-05
same,peptide microarray binding signal,[4]; [14],0.00115 ± 4.1e-05
